PubChem BioAssay AID1903 (Southern Research Specialized Biocontainment Screening …, 2009)
About 1,200 (0.39%) of roughly 310,000 compounds were called active. How the calls were made is not given here. The list is a sample of the results. Results with a measured potency or affinity are listed apart.

Biological target: Large T antigen (Simian virus 40) (UniProt P03070)
Assay: TAg ATPase/helicase activity blockers – biochemical (AID 1903)
Conditions: SV40 large T antigen ATPase/helicase inhibition assay; at 20 µM; active compounds read high

Chain of Large T antigen (Simian virus 40) (P03070 whole entry, looked up): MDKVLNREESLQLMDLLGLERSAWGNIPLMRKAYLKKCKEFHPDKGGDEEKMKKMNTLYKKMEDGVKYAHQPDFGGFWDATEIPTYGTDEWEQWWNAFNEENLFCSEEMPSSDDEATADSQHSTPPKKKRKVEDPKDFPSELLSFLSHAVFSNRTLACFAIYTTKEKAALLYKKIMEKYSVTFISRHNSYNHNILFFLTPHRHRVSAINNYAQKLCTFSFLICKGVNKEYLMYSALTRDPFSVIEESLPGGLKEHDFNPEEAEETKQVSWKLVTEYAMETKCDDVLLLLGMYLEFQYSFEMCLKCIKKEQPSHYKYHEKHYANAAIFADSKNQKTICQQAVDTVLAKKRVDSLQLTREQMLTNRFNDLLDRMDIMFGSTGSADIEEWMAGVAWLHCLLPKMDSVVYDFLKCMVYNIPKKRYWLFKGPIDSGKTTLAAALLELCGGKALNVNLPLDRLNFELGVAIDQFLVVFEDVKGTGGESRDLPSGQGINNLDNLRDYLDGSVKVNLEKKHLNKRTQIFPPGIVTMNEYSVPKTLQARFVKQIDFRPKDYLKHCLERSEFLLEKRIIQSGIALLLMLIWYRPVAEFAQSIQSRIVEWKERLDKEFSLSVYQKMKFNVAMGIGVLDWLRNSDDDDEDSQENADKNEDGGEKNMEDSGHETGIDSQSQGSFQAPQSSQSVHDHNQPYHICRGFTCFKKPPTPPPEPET

inhibition, inactive:
CCOC(=O)c1oc2cc(O)c(CC)cc2c(=O)c1-c1cscn1 7.73%
CCOC(=O)c1[nH]nc(-c2c(O)cc(C)cc2O)c1-c1csc(C)n1 6.85%
CCCc1cc(-c2[nH]ncc2-c2ccc(C(=O)OCC)o2)c(O)cc1O 18.2%
CCCc1cc2c(=O)c(-c3cscn3)c(C(=O)OCC)oc2cc1O 2.58%
CN(C)/C=C/C(=O)c1ccc(S(=O)c2ccccc2)cc1 (stereo not given) 12.1%
Cc1cc(/C=C2/NC(=O)NC2=O)c(C)n1-c1ccncc1 6.66%
Cc1cc(/C=N\O)c(C)n1-c1ccncc1 7.77%
Cc1cc(/C=C2/NC(=S)NC2=O)c(C)n1-c1cccnc1 5.09%
Cc1cc(/C=C2\NC(=S)NC2=O)c(C)n1-c1cccnc1 4.58%
COc1ccc2c(c1)CC/C(=C\c1ccc(OC)c(Cn3nc(C)cc3C)c1)C2=O 10.2%
CCCc1nc(-c2ccccc2)c(-c2ccc(OC)c(OC)c2)c(=O)[nH]1 3.66%
O=C(CSc1nnc(CNC(=O)c2cccs2)o1)NC1CCCC1 0.7%
Cc1ccc(C(=O)Cn2nnc(-c3ccccc3)n2)cc1 0.94%
O=C(CCS(=O)(=O)c1cccs1)Nc1ccc(C(=O)NC2CCN(Cc3ccccc3)CC2)cc1 16.1%
O=C(CSCc1c(Cl)cccc1Cl)Nc1ccccc1C(=O)N1CCOCC1 6.94%
CCOC(=O)c1sc(N)c(C(=O)Nc2ccccc2OC)c1C 25.6%
Cc1ccccc1-n1nnnc1SCC(=O)Nc1ccc(S(=O)(=O)N2CCCC2)cc1 -7.07%
Nc1ccc(-c2nc3ccc([N+](=O)[O-])cc3[nH]2)cc1 1.62%
COc1ccc2nc(-c3ccc(N)cc3)[nH]c2c1 25.1%
CC1CCN(C(=O)COC(=O)CSc2ccc(C(N)=O)cc2[N+](=O)[O-])CC1 18.6%
O=C1CCCN1CCNC(=S)Nc1ccccc1 1.29%
O=C1CCCN1CCCNC(=S)Nc1ccccc1 14.1%
COCCOC(=O)C1=C(C)NC(=O)NC1c1ccco1 (stereo not given) 13%
O=C(Nc1ccc(F)cc1)C(=O)C1C(=O)Nc2ccccc21 (stereo not given) 16.2%
Cc1ccc(NC(=O)C(=O)C2C(=O)Nc3ccccc32)cc1 (stereo not given) 6.13%
COc1ccc(CC(=O)NCC(=O)N/N=C/c2sccc2C)cc1 26.5%
N#Cc1ccc(/C=N/NC(=S)Nc2ccc(S(=O)(=O)N3CCOCC3)cc2)cc1 15.2%
O=S(=O)(c1ccc(NC(=S)N/N=C/c2ccc(N3CCOCC3)cc2)cc1)N1CCOCC1 22.6%
Cc1ccc(S(=O)(=O)N2CCN(CC(=O)N/N=C\c3ccc(Cl)c([N+](=O)[O-])c3)CC2)cc1 19.6%
Cc1ccc(S(=O)(=O)N2CCN(CC(=O)N/N=C\c3ccncc3)CC2)cc1 22%
CCCCN(C(=O)NC(=O)Nc1ccccc1C)S(C)(=O)=O 12%
COc1ccc(N2C(=O)CSC2c2cccc(F)c2)cc1 (stereo not given) 9.83%
CC1CC(C)(C)NC(=S)N1CCCC(=O)N1CCN(c2ccc(F)cc2)CC1 (stereo not given) 7.98%
CCOc1cc2c(cc1OCC)C(c1ccccc1OC)OC(=O)C2 (stereo not given) 2.26%
Cc1ccc(/C=N/Nc2nc3ccccc3[nH]2)s1 18.3%
COc1ccc(/C=N/Nc2nc3ccccc3[nH]2)cc1OC 26.4%
C(=N\Nc1nc2ccccc2[nH]1)/c1ccccc1 24.9%
COc1cc(/C=N\Nc2nc3ccccc3o2)cc(OC)c1OC 12.1%
COc1ccc(/C=N/Nc2nc3ccccc3o2)cc1O 28.6%
COc1cc(/C=N\Nc2nc3ccccc3[nH]2)cc(OC)c1OC 22.4%
COc1ccc(-c2noc(N3CCC(C(=O)NCCCN4CCCCC4)CC3)n2)cc1 11.4%
C/C(=N\NC(=O)c1c(Cl)c(C)nn1C)c1cccc(NC(=O)c2cccc(F)c2)c1 27.2%
O=C(Cc1ccccc1)NCC(=O)N/N=C/c1cccnc1 12.9%
O=C1Nc2ccc(S(=O)(=O)N3CCOCC3)c3cccc1c23 3.61%
CCOC(=O)C1=C(C)NC(=O)C(C(N)=O)C12CCCCC2 (stereo not given) 4.24%
CN(CCc1ccccn1)C(=O)CCC1CCCN(C(=O)CN2CCCCCC2)C1 (stereo not given) 16.4%
Cc1cccc(Nc2nc3c(S(=O)(=O)c4ccccc4)nnn3c3ccccc23)c1 8.95%
CCCN1C(=O)/C(=N\OCC(=O)NC23CC4CC(CC(C4)C2)C3)c2ccccc21 19.7%
COc1ccc(C2CC(=O)c3cnc(N4CCc5ccccc54)nc3C2)cc1OC (stereo not given) 6.12%
CCOC(=O)C(CC)n1nc(C)n2c(cc3sccc32)c1=O (stereo not given) 9.17%
Cc1cc(N)ccc1-n1c(C)ccc1C 15.8%
Cc1cc(N)ccc1N1CCCC1 11.3%
Cc1ccc(CNC(C)(C)CO)cc1 1.14%
Cc1nc(-c2ccccc2O)n(S(=O)(=O)N(C)C)n1 12.3%
CCN(C(=O)c1ccc(Cl)c([N+](=O)[O-])c1)c1ccccc1 4.72%
CCN(CC(=O)Nc1ccc(NC(C)=O)cc1)C(=O)c1ccc(NC2CC2)c([N+](=O)[O-])c1 9.29%
COCCNC(=O)C(=O)c1cc(C)n(-c2ccc([N+](=O)[O-])cc2)c1C 3.94%
CCN1C(=O)c2ccccc2Sc2ccc(C(=O)NCCCN3CCCCC3)cc21 10.1%
CCc1nnc(NC(=O)COc2ccc(N(C)S(=O)(=O)c3ccc(C)cc3)cc2)s1 4.23%
C=CCOc1cccc(CNc2cccc(C(=O)O)c2)c1 15.2%
C=CCOc1ccc(CNc2ccc3[nH]c(=O)[nH]c3c2)cc1OC 13.7%
Oc1ccc(NCc2cccc(OCc3ccc(F)cc3)c2)cc1 29.3%
C=CCOc1ccc(CNc2ccc(NC(=O)CCC)cc2)cc1OCC 18.3%
C=CCOc1cccc(CNCc2ccncc2)c1 8.06%
Fc1ccc(CNc2ccc(CNc3ncn[nH]3)cc2)cc1 19.6%
